# Rows were chosen to be rich in hits. Some 10% of all compounds tested hit in one or more screens of this group.
# 3T3 cytotox = Cytotoxic Profiling in NIH 3T3 Cell Line of Diverse Libraries Using Quantitative High-Throughput Screening | NIH 3T3 viability, CellTiter-Glo ATP luminescence, 48-72 h | Potency, µM (titrated, usually from 96.7 µM), inactives show at the top dose activity change, negative = cytotoxicity, usual class: inhibitors | 4.3% of 94,000 active | AID 1345082, 2018; note: nearly all actives have a fitted effect of over 55% in size
#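 Luminescent ATP readout (CellTiter-Glo, 10 min RT) after 48 or 72 hr compound exposure of NIH 3T3 cells seeded at 400 cells/well in 1536-well format; quantitative HTS.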
# HEK293 tox = Cytotoxic Profiling in HEK 293 Cell Line of Diverse Libraries Using Quantitative High-Throughput Screening | HEK 293 viability, ATP luminescence (CellTiter-Glo), 48-72 h | Potency, µM (doses to about 115 µM), for the others: at the highest dose activity change, negative = cytotoxicity, usual class: inhibitors | 6.6% of 94,000 active; note: nearly all actives have a fitted effect of over 60% in size
#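 HEK 293 cells at 250 cells/well were exposed to compounds by pintool transfer for 48 or 72 hr at 37 degree Celsius, 5% CO2. Viability was read as ATP-coupled luminescence with CellTiter-Glo after 10 min at room temperature.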
# hNpr1 antagonist = Natriuretic polypeptide receptor (hNpr1) antagonism - Primary qHTS; HEK293 hNpr1 GloSensor cGMP, ANP-stimulated luminescence; Potency, µM (series often up to 46.3 µM), for inactives: at the highest dose activity change, negative = inhibition, hits mostly inhibitors; 1.6% of 76,000 active; AID 1347048, 2019; calls by dose curve; note: nearly all actives have a fitted effect of over 60% in size
#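 Compound pre-incubated 30 min at room temperature on GloSensor-loaded HEK293 cells stably carrying hNpr1 and the pGS-40F cGMP biosensor. Stimulation uses hNppA at 0.1 nM final; luminescence is taken at baseline and 20 min post-agonist.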
# Luciferase inh = Firefly luciferase inhibition profiling of diverse chemical library using quantitative high-throughput screening. Luciferin 4-monooxygenase (Photinus pyralis), P08659. purified P. pyralis luciferase, luminescence, biochemical. Potency, µM (doses to about 115 µM), hits mostly inhibitors. 2.5% of 76,000 active; note: nearly all actives have a fitted effect of over 65% in size
#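 Cell-free enzyme assay, 10nM P. pyralis luciferase, luciferin and ATP each at 10uM. Inhibition profiled over a 6-point titration, read as luminescence.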
# GPT2 inhibitor = Primary qHTS assay for inhibitors of Glutamate pyruvate transaminase 2 (GPT2); Alanine aminotransferase 2 (Homo sapiens), Q8TD30; Recombinant GPT2, coupled pyruvate oxidase/HRP Amplex Red fluorescence; Potency, µM (series often up to 57.7 µM), without a hit: at the top dose activity change, negative = inhibition, actives largely listed as inhibitors; 0.25% of 100,000 active; AID 1671188, 2021; note: nearly all actives have a fitted effect of over 60% in size
# Target sequence (Q8TD30 whole entry, looked up): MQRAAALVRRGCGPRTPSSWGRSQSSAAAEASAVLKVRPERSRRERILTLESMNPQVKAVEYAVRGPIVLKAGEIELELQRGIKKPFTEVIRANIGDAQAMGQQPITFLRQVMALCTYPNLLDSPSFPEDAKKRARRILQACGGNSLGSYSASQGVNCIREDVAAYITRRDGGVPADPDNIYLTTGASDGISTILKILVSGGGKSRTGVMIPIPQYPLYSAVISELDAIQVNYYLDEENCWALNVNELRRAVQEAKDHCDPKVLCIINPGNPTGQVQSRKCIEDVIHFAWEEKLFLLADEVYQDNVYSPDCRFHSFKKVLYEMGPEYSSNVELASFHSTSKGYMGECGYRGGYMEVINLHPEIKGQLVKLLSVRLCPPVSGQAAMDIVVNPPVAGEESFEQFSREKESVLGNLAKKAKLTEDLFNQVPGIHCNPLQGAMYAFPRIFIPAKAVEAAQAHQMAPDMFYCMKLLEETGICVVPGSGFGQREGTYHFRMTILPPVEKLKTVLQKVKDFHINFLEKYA
#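 Inhibition is scored from Amplex Red fluorescence generated when pyruvate oxidase and HRP act on pyruvate released by GPT2. Reactions contain 10ng/uL enzyme, 250uM a-KG and 2mM L-alanine and run 30 min at room temperature.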
# * = called active by the depositor; i = inactive; ? = inconclusive; nt = no result given; ! = not active in a repeat; [ ] = another dose, or the depositor's remark. Unless noted, calls come from the whole dose curve; as a rule, active = well fitted curve in the direction sought with a large enough effect; inconclusive = small, poorly fitted or top-dose-only effect, or another doubt; inactive = no such curve, though single readings can be large; an effect the other way counts as inactive or inconclusive. % is set by controls: 0 for no effect and ±100 for the full control effect; potency is the fitted concentration of half-maximal effect.
SMILES,3T3 cytotox,HEK293 tox,hNpr1 antagonist,Luciferase inh,GPT2 inhibitor
COc1ccc(Cn2c(=O)c(C(=O)N3CCN(C(=O)c4cccc(Cl)c4)CC3)nc3cccnc32)cc1,?,?,nt,nt,0.4%
COCc1nc(-c2ccc(OC3CCN(C(=O)Cc4c[nH]c5ccccc45)C3)cc2)no1 (configuration not stated),?,35.5µM*,?,i,2.6%
O=C(N[C@@H]1CN(c2ncccn2)C[C@H]1CO)c1cc2ccccc2[nH]1,-19.3%,-5.5%,2.7%,?,-15.8%
O=C(CNC(=O)c1ccc(-c2cnc3ccccc3c2)cc1)NCCc1cccc(F)c1,-17.8%,i,nt,nt,1.0%
COc1ccc(-c2cccc(C(=O)N3CCC(NC(=O)c4ccccc4OC)CC3)c2)nn1,-18.8%,28.2µM*,nt,nt,nt
Cc1nc(-c2ccccc2)n(CC(=O)Nc2ccc(F)c(Cl)c2)c(=O)c1CCO,?,39.8µM*,-26.7%,i,-22.0%
COc1ccc(-c2[nH]nc3ncc(-c4ccccc4OC)nc23)c(C)c1,?,89.1µM*,-8.3%[70.6 µM],i,i
Cc1nc(-c2ccccc2)n(CC(=O)Nc2cccc(C#N)c2)c(=O)c1CCO,?,39.8µM*,-21.3%,i,i
CCCn1cc(-c2ccncc2)cc1C(=O)N1CCCCC1,-19.3%,?,3.7%,i,-13.2%
CNC(=O)c1ccc2c(c1)OCCN(c1ccccc1)C2,-25.5%[174 µM],?,0.9%[70.6 µM],i,-0.3%[88.5 µM]
CC(NC(=O)COc1ccc(F)cc1F)c1ccccc1-n1cccn1 (configuration not stated),-25.4%,-14.2%,-0.2%,i,-16.3%
O=C(NC1CC1)c1nc(-c2ccc(F)cc2)c2cnccn12,?,?,0.6%[70.6 µM],i,-6.3%
CC(=O)NC[C@H]1Cn2cc(-c3ccccc3)nc2CO1,i,i,5.1%[70.6 µM],?,-13.9%[88.5 µM]
CN(Cc1ccc(Oc2ncccn2)cc1)CC1CCN(CCc2ccc(F)cc2)CC1,50.1µM*,?,6.4%,i,-3.7%
CCc1cc(N2CCN(C(=O)[C@H]3CCC[C@@H](O)C3)CC2)ncn1,-15.5%,-9.4%,5.1%,i,i
CC(=O)NC1(C)CCN(Cc2cccc(-c3ccc(N4CCOCC4)cc3)c2)C1 (configuration not stated),-23.7%[138 µM],?,3.98µM*,5.62µM*,-4.0%[88.5 µM]
Cc1c(CNC(=O)c2ccc(C3CCNC3)cc2)oc2ccccc12 (configuration not stated),?,?,4.1%,i,i
c1ccc(CCN2CCNc3cc(-c4cn[nH]c4)ncc3C2)cc1,89.1µM*,?,-26.6%[70.6 µM],i,1.2%[88.5 µM]
COc1ccccc1-c1ccc(CN2CCCCC2C(=O)N2CCC(c3ccccc3)CC2)cc1 (configuration not stated),39.8µM*,25.1µM*!,nt,nt,nt
CC(C)(C)c1ccc(C(=O)Nc2nc3c(s2)C[C@@H]2[C@](C)(CO)[C@H](O)CC[C@@]2(C)[C@@H]3CC(=O)N2CCOCC2)cc1,35.5µM*,?,-3.3%,i,i
COc1ccc(-c2nnc(C[C@@H]3C[C@@H](C(C)C)[C@H](CN4CCN(CCO)CC4)C=C3C)o2)cc1,?,44.7µM*,-3.9%,i,i
CC(C)(O)C#Cc1ccc(CN2CCC(CO)(CCCc3ccccc3)CC2)s1,?,?,-26.4%,i,i
O=C(Nc1ccc(Cl)cc1)c1nc2c(o1)CCN(Cc1cccc(O)c1)CC2,?,31.6µM*,2µM*,25.1µM*,-11.5%[88.5 µM]
CCNc1ncnc2sc3c(c12)CCN(C(=O)c1ccnn1C)C3,?,5.4%,2.1%,i,i
COc1ccc(-c2nc(-c3c(C)noc3C)cc3[nH]c(C)cc23)cn1,?,?,7.9%[70.6 µM],i,?
SMILES,3T3 cytotox,HEK293 tox,hNpr1 antagonist,Luciferase inh,GPT2 inhibitor
Cc1ccc(-c2cccc(CN3CCCC3C(=O)NCC(C)C)c2)cc1Cl (configuration not stated),35.5µM*,39.8µM*,nt,nt,nt
O=C(c1ccc(C2CCNC2)cc1)N(Cc1ccccc1)CC1CCC1 (configuration not stated),?,25.1µM*,-3.6%,i,1.2%
CCNC(=O)[C@@H]1C[C@H](N)CN1S(=O)(=O)c1ccc2ccccc2c1,-10.9%,1.4%,11.1%,i,1.5%
Cc1noc(C)c1[S+](=O)([O-])N1CCCC(C(=O)N2CCC(N3CCCC3=O)CC2)C1 (configuration not stated),-21.6%,-12.8%,nt,nt,i
O=C(Nc1ccc(-c2nnc3n2CCCC3)cc1)c1cc(-c2ccccc2)n[nH]1,-33.4%,-2.9%,-14.6%,i,i
O=C(c1ccc(F)c(Cl)c1)N1CCC2(CC1)CN(c1ccccc1)C2=O,39.8µM*,89.1µM*,-0.9%,i,-13.7%
COc1ccccc1-c1ccc(CN2CCC(NC(=O)Cc3ccccc3)C2)cc1 (configuration not stated),35.5µM*,39.8µM*,nt,nt,nt
COc1ccc(NC(=O)c2cccc3c2CCN3C(=O)Nc2ccc(F)cc2)cc1,-11.8%,?,1.6%,?,i
Cc1ccc(C(=O)NC2CCCN(c3cc(-c4ccccc4)[nH]n3)C2)cc1F (configuration not stated),?,?,-18.1%,i,-1.3%
CCOC(=O)c1cc2cc(NC(=O)C3=CC(C)(C)Oc4ccc(OC)cc43)ccc2o1,?,44.7µM*,nt,nt,nt
Cc1cccc(NC(=O)N2CCc3c(c4ccccc4n3C)C2)c1C,?,?,-2.6%,i,i
COc1ccc(C)cc1NC(=O)C1CC(=O)N(c2n[nH]c3cc(Br)ccc23)C1 (configuration not stated),?,44.7µM*,-18.5%,i,i
CN1c2cc(C(=O)Nc3ccc4c(c3)CCC4)ccc2C(=O)N2CCCCC21 (configuration not stated),?,?,-6.5%,28.2µM*,i
CN1C[C@@H](NC(=O)c2ccc(F)cc2)C[C@H]1c1nc(-c2ccccc2)no1,-13.4%[174 µM],?,-8.3%[70.6 µM],?,-9.5%[88.5 µM]
O=C(c1nnc(CN2CCC(F)(F)CC2)n1-c1cccnc1)N1CCC[C@@H]1C(c1ccccc1)c1ccccc1,25.1µM*,-24.2%,-6.5%,i,-28.4%
CCCN(C)c1nccnc1OC1CCN(C(=O)c2ccoc2)C1 (configuration not stated),-28.1%,?,-6.7%,14.1µM*,i
c1ccc(-c2ccnc(NCCOc3cccc4cccnc34)n2)nc1,?,?,-4.7%,i,?
O=C(C1CCCN(Cc2cccc(-c3ccc(F)cc3F)c2)C1)N1CCN(c2ncccn2)CC1 (configuration not stated),?,39.8µM*,nt,nt,i

# Source: PubChem (National Center for Advancing Translational Sciences (NCATS))
